Bioassay records: PubChem BioAssay, National Center for Advancing Translational Sciences (NCATS)
GLS inhibitor: blocks human kidney-isoform glutaminase activity | Potency, µM (highest dose often 45.5 µM), inactives show at the top dose activity change, negative = inhibition, hits mostly inhibitors | hit rate 0.21% among 410,000 | O94925 | GLS enzymatic activity, qHTS titration; further: on the % scale 0 is the no-effect control and ±100 the full control effect
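Enzyme dispensed in phosphate buffer (45 mM, pH 8.2, 0.02% Tween-20), compounds pinned in, then 1 mM L-glutamine solution and the glutamate oxidase–HRP–Amplex Red mix added; fluorescence read immediately and again after 30 min at room temperature.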
JMJD2A Tudor: inhibitors of human JMJD2A Tudor domain. O75164. AlphaScreen JMJD2A-Tudor / H3K4me3 peptide binding. Potency, µM (series often up to 114 µM), without a hit: at the highest dose activity change, negative = inhibition, most hits filed as inhibitors. hit rate 4.4% among 390,000. AID 504339; further: on the % scale 0 is the no-effect control and ±100 the full control effect; nearly all actives have a fitted effect of over 50% in size
Target sequence (O75164 whole entry, looked up, the tested form may be a part): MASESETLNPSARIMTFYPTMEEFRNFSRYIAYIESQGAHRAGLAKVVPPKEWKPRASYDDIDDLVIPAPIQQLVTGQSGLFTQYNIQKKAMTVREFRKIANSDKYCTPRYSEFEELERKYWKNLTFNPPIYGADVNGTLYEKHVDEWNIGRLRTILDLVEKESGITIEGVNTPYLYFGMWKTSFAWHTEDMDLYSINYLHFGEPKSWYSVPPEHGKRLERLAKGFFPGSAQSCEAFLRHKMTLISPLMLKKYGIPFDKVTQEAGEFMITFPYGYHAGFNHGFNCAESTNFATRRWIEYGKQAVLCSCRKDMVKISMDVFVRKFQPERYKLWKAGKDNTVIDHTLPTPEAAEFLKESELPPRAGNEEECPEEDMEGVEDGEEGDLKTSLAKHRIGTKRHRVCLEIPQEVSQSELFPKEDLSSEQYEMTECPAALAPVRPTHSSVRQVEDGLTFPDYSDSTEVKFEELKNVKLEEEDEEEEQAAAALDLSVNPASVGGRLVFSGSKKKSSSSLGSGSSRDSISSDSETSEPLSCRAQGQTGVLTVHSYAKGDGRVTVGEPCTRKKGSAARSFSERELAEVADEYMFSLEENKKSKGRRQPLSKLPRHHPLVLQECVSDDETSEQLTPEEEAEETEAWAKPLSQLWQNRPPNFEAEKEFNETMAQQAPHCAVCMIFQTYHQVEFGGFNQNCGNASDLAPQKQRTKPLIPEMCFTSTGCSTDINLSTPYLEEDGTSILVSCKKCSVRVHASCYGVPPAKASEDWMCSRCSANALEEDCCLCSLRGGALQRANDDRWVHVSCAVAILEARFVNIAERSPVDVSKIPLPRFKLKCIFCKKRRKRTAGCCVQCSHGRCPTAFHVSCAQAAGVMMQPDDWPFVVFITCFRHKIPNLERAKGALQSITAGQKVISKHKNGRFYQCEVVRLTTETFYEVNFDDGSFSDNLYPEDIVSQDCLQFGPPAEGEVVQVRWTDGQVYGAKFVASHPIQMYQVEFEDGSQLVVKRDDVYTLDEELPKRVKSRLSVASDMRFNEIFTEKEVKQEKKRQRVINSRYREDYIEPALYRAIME
BAZ2B block: blocks human BAZ2B | AlphaScreen BAZ2B-H3K14Ac peptide displacement | hit rate 4.4% among 360,000 | Potency, µM (series often up to 114 µM), inactives show at the top dose activity change, negative = inhibition, usual class: inhibitors | Q9UIF8; further: on the % scale 0 is the no-effect control and ±100 the full control effect; nearly all actives have a fitted effect of over 60% in size
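Protein-peptide AlphaScreen: BAZ2B 50 nM, b-H3K14Ac 50 nM, 1x PBS pH 7.4 + 0.01% Tween-20. Preincubation 30 min RT; cpd 30 min RT (top 110 uM); beads 20 min RT, light-protected.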
G9a block: blocks human histone lysine methyltransferase G9a | Q96KQ7 | G9a H3K9 monomethylation, AlphaScreen, 2 h | Potency, µM (titrated, usually from 102 µM), inactives show at the top dose activity, negative = inhibition, usual class: inhibitors | hit rate 8.8% among 350,000 | AID 504332; further: on the % scale 0 is the no-effect control and ±100 the full control effect; nearly all actives have a fitted effect of over 75% in size
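Using a bead-based AlphaScreen, monomethylated H3K9 product from 2 h room-temperature reactions (G9a 20 nM, peptide 500 nM, SAM 20 uM) was detected with 0.5 ug/mL rabbit anti-H3K9me1 antibody.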
HP1b binding inh: inhibitors of HP1-beta chromodomain binding to methylated histone tails | P83916 | AlphaScreen HP1-beta / biotin-H3K9me3 peptide binding | Potency, µM (doses to about 114 µM), inactives show at the highest dose activity change, negative = inhibition, usual class: inhibitors | hit rate 0.56% among 390,000 | AID 540317; further: nearly all actives have a fitted effect of over 70% in size
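Compound inhibition of the preformed complex between 50 nM HP1-beta and 50 nM biotinylated H3K9me3 peptide was read by AlphaScreen. Buffer was PBS pH 7.4 with 0.01% Tween-20. Incubations ran 30 min at room temperature, with 10 ug/mL donor/acceptor beads.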
* = called active by the depositor; u = inconclusive; x = no result shown; ! = a repeat was not active; [ ] = remark or other dose. A selection: hits, their analogues and other compounds. The true share with any hit is near 10%. The call rests on the fitted dose curve; in most records, active means well fitted curve in the direction sought with a large enough effect; inconclusive means small, poorly fitted or top-dose-only effect, or another doubt; inactive means no such curve, though single readings can be large; an effect the other way counts as inactive or inconclusive. Potency means the concentration at half of the fitted maximal effect.

SMILES	GLS inhibitor	JMJD2A Tudor	BAZ2B block	G9a block	HP1b binding inh
COc1ccc(CC(=O)Nc2ccc3c(C(F)(F)F)cc(=O)oc3c2)cc1OC	-6.5%	-7.8%	-9.2%	17.4%	25.3%
CN(C)c1ccc(P(=O)(Nc2ccc([N+](=O)[O-])cc2)N2CCOCC2)c(NC(=O)c2cccs2)c1 (centres undefined)	11.5%	-26.7%	u	44.7µM*	-8.5%
c1ccc2c(CCNC3CCCCC3)c[nH]c2c1	0.0%	31.6µM*	u	12.6µM*	79.4µM*
CN1CC[C@@]2(C)c3cc(O)ccc3N(C)C2O1 (some centres undefined)	1.7%	-20.7%	x	x	-15.6%
CC(=O)Nc1ccc(Nc2c(CCC(C)C)c(C)c(C#N)c3nc4ccccc4n23)cc1	4.9%	-13.8%	0.0%	-29.5%[59 µM]	39.6%
CN1[C@H]2CC(=O)C[C@@H]1[C@@H](O)C2	x	x	x	1.0%[21.5 µM]	x
CCN1C(=O)/C(=C\c2ccc([N+](=O)[O-])s2)C(=O)NC1=S	x	x	10µM*	2.82µM*	x
C[C@]12CC[C@@H]3c4ccc(O)c(O)c4CC[C@H]3[C@@H]1CC[C@@H]2O	u	8.91µM*	56.2µM*	u	15.8µM*
Brc1ccc2[nH]cc(C=NN3CCCCCC3)c2c1	23.0%	50.1µM*	x	x	u
NC(CO)Cc1ccccc1 (centres undefined)	x	x	x	-2.2%[2.33 µM]	x
NC(Cc1ccc(N(CCCl)CCCl)cc1)C(=O)O (centres undefined)	x	x	x	10.6µM*!	x
Cc1cccc(C2CC(=O)Oc3c2c(=O)oc2ccccc32)c1 (centres undefined)	10.1%	-14.2%	u	-29.8%[59 µM]	9.7%
CC(C)=CCC/C(C)=C/CN(CC(C)O)CC(C)O (centres undefined)	-4.7%	3.16µM*	-3.8%	10µM*	u
CC(=O)N1CCN(c2ccc([N+](=O)[O-])cc2C=C2C(=O)NC(=O)NC2=O)CC1	8.4%	-0.4%	12.7%	39.8µM*	38.8%
CCOc1ccc(N=C2SCCCN2C)cc1	-5.0%	u	-3.9%	3.55µM*	5.3%
Cn1cnc(CCN)c1	3.4%	14.1µM*	x	7.94µM*!	16.8%
Fc1ccc(CNCCc2ccccc2)cc1	6.7%	22.4µM*	x	u	u
CCOP(=O)(/C=C(\Cl)c1ccccc1)C(O)c1ccc(F)cc1 (centres undefined)	0.0%	u	-0.9%	24.1%[2.33 µM]	24.5%
CCOc1ccc(Nc2c(S(=O)(=O)c3ccc(C)cc3)cnc3ccccc23)cc1	-0.4%	u	u	-34.0%[59 µM]	9.0%
O=C(c1c[nH]c(C(=O)C(Cl)(Cl)Cl)c1)c1ccccc1Cl	2.6%	u	u	-1.7%[59 µM]	11.4%
COc1ccc(OCC(=O)N2CCN(CC3CC4C=CC3C4)CC2)cc1 (centres undefined)	8.3%	5.62µM*	50.1µM*	17.8µM*	u
O=C1NC(=O)N(c2ccc(Cl)cc2)C(=O)/C1=C\c1ccc(Sc2nc3ccccc3[nH]2)o1	-21.1%	10µM*	28.2µM*	3.16µM*	39.8µM*
COc1ccc(C)cc1NC(=O)N(Cc1ccc2c(c1)OCO2)C1CCN(Cc2ccccc2)CC1	-15.1%	u	u	u	2.6%
COc1ccc(CC2C(=O)NC(C)C(=O)N(C)C3C(=O)N(C)C(Cc4ccc(O)c(c4)Oc4ccc(cc4)C3O)C(=O)NC(C)C(=O)NC(C)C(=O)N2C)cc1 (centres undefined)	-5.3%	-5.6%	x	x	38.7%
Cc1ccnc(NS(=O)(=O)c2ccc(N=Cc3c(O)n(C)c(=O)n(C)c3=O)cc2)n1	16.4%	-7.5%[57.1 µM]	u	44.7µM*	21.2%
SMILES	GLS inhibitor	JMJD2A Tudor	BAZ2B block	G9a block	HP1b binding inh
CC(C)N(CC[C@@](C(N)=O)(c1ccccc1)c1ccccn1)C(C)C	-3.5%	x	x	-2.0%[12.7 µM]	x
CCn1ccnc1CN1CCCC(C(=O)c2ccc(OC)cc2OC)C1 (centres undefined)	-15.5%	-15.6%	-3.8%	7.4%	24.0%
Cc1ccc(/C=C2/C(=O)NC(=O)N(CCc3ccc(F)cc3)C2=O)s1	2.3%	u	0.5%	-21.6%[59 µM]	31.9%
COc1ccccc1CCNCc1ccc(OC)c(OC)c1OC	3.1%	20µM*	39.8µM*	x	-34.6%
c1ccc(CN2CCN(Cc3ccc4ccccc4c3)CC2)cc1	4.3%	0.794µM*	28.2µM*	1.41µM*	u
Cc1cc(N2C(=O)C3CCCN3C2c2ccccc2)no1 (centres undefined)	-7.6%	28.2µM*	u	u	-24.6%
O=C1CC=C2C3CC4N(CCC45c4cc(O)c(O)cc4N1C25)CC3=CCBr (centres undefined)	24.2%	3.55µM*	x	x	u
Cc1ccc(N2C(=O)NC(=O)C(CCc3ccccn3)(Cc3ccc(F)cc3)C2=O)cc1 (centres undefined)	-12.1%	5.1%	-14.8%	-0.8%	39.2%
COc1ccc(CCN)cc1	x	x	x	32.1%[59 µM]	x
c1cncc(C2CCCCN2)c1 (centres undefined)	1.4%	-8.8%	-0.8%	-0.9%	24.8%
CN[C@@H](C)[C@H](O)c1ccccc1	x	x	x	0.0447µM*	x
CC12Nc3ccccc3C(=O)N1Cc1cnnn1-c1ccccc12 (centres undefined)	18.0%	x	x	x	x
CN(C)c1ccc(/C=C/[N+](=O)[O-])cc1	-13.3%	-4.1%	-6.3%	70.8µM*	2.5%[57 µM]
Cc1ccc2c(c1)[C@@H]1CN(C)CC[C@H]1N2	42.6%	x	x	3.0%[12.7 µM]	x
CC(C)N1CCN(Cc2cccc([N+](=O)[O-])c2)CC1	-25.8%	0.891µM*	50.1µM*	3.55µM*	u
COC(=O)c1ccccc1N=Cc1c(O)[nH]c(=O)[nH]c1=O	-7.4%	10.4%	23.2%	u	64.1%
COC1CCCCC1NCCc1ccccc1 (centres undefined)	9.1%	u	-29.9%	u	u
O=C(NC1CC1)c1cc(-c2ccco2)nc2ccccc12	u	8.91µM*	10µM*	10µM*	17.8µM*
CCc1ccc(CN2CCN(C(=O)Cc3ccccc3)CC2)cc1	2.1%	20µM*	25.1µM*	22.4µM*	28.2µM*
CN1CCN(C(=O)Cc2ccccc2)CC1	3.6%	-7.2%	-7.8%	-0.5%	65.0%
Cc1ccc(C2C(S(C)(=O)=O)=C(O)C(=O)N2c2ccccc2)cc1 (centres undefined) (tested in a mixture with another compound)	11.6%	u	u	70.8µM*	4.5%
CCCCC/C=C\C/C=C\C/C=C\C/C=C\CCCC(=O)NCCCC(=O)O	x	x	x	-4.6%[59 µM]	x
